# Screening results as filed in PubChem BioAssay.
# IMPase Li inh: cell-permeable IMPase inhibitors with lithium potentiation | AID 1457 | hit rate 0.35% among 210,000 | Potency, µM (titrated, usually from 59.4 µM), inactives show at the top dose activity, negative = IMPase inhibition, most hits filed as inhibitors | CHO-M1 cells, IP1 TR-FRET (IP-One), carbachol + lithium;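 note: IP1 builds up when IMPase is blocked and the TR-FRET signal falls; potency is the fitted concentration of half-maximal effect; plate controls were basal vehicle for no effect and high inhibitor control for full effect; nearly all actives have a fitted effect of over 50% in size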
#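 Lithium-sensitised IP1 accumulation assay; M1-expressing CHO cells treated 30 min at 37C with compound. Competitive antibody detection by time-resolved FRET followed a 10 min room-temperature lysis step.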
# ALOX12 inhib: inhibitors of human 12-lipoxygenase (ALOX12) | P18054 | purified 12-hLO, xylenol orange hydroperoxide absorbance | Potency, µM (titrated, usually from 57.1 µM), for the others: at the top dose activity change, negative = inhibition, actives largely listed as inhibitors | hit rate 0.12% among 150,000; note: potency is the fitted concentration of half-maximal effect; nearly all actives have a fitted effect of over 55% in size
#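 Purified human 12hLO (150 nM final) was preincubated with compounds for 15 min at room temperature in 25 mM Hepes pH 7.0, 0.01% Triton X-100, then reacted with 40 uM arachidonic acid for 30 min. Hydroperoxide was detected with ferrous iron/xylenol orange.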
# HPGD inh: blocks human HPGD enzyme activity; P15428; purified HPGD, NADH fluorescence kinetic, PGE2 substrate; Potency, µM, inactives show at the top dose activity change, negative = inhibition, hits mostly inhibitors; hit rate 4.3% among 150,000; AID 894; active = well fitted inhibition curve with a large enough effect, not every such curve was filed as active; inconclusive = small, poorly fitted or top-dose-only effect, or another doubt; inactive = no such curve, though single readings can be large or run the other way; note: potency is the fitted concentration of half-maximal effect
# Target sequence (P15428 whole entry, looked up): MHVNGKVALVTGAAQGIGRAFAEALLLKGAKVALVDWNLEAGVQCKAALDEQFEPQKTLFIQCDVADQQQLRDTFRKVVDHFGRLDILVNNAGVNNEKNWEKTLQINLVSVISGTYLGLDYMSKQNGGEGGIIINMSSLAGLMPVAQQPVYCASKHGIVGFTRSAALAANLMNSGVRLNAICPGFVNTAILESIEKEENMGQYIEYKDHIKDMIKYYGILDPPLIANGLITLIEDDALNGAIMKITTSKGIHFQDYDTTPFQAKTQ
#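 NADH formation kinetics: reaction with 30 uM PGE2 and 1 mM NAD+ (final), 20 nM enzyme, Tris-HCl pH 8 with Tween 20, after 15 min compound preincubation at room temperature. Fluorescence change, last versus first of five reads.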
# NPSR antag: blocks cAMP signaling of the human neuropeptide S receptor; CHO-NPSR cells, cAMP TR-FRET, antagonist mode; Q6W5P4; Potency, µM (doses to about 38.3 µM), for the others: top-dose activity change, negative = inhibition, most hits filed as inhibitors; hit rate 1% among 220,000; note: potency is the fitted concentration of half-maximal effect; nearly all actives have a fitted effect of over 50% in size
# IMPase cell inh: membrane-permeable compound that blocks inositol monophosphatase. CHO-M1 cells, IP1 accumulation, HTRF TR-FRET ratio. 120,000 tested, under 10 active. AID 901. inhibition (IP1 accumulation), % at 46.1 µM. P97697; active = well fitted curve in the direction sought with a large enough effect in the signal ratio, not every such curve was filed as active; inconclusive = small, poorly fitted or top-dose-only effect, or a change in a side signal; inactive = no such curve, though single readings can be large or run the other way; the % refers to the signal ratio;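 note: cells stimulated with carbachol in lithium chloride buffer; plate controls were DMSO basal wells for no effect and reference inhibitor wells for full effect; higher means more IMPase inhibition seen as more IP1 and lower FRET ratio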
# Target sequence (P97697 whole entry, looked up): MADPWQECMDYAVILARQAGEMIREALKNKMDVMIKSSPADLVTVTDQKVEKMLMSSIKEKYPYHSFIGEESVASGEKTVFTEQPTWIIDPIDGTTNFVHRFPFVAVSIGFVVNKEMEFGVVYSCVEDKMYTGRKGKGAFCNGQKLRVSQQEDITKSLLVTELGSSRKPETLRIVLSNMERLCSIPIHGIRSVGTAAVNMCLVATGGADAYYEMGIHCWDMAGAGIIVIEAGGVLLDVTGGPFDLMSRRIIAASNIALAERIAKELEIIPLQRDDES
#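 CHO-M1, 2000 cells/well, cultured 16–30 h; cpd up to 46 uM; carbachol (50 uM solution, stimulation buffer w/ 50 mM LiCl, pH 7.4), 30 min 37C; IP-One TR-FRET, 10 min RT; Ex 320/Em 665, 620; Hill-fit AC50.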
# ALDH1A1 block: inhibitors of human aldehyde dehydrogenase 1A1. P00352. hit rate 7.3% among 220,000. Potency, µM (highest dose often 75.3 µM), without a hit: at the highest dose activity, negative = inhibition, most hits filed as inhibitors. Purified ALDH1A1, NADH fluorescence, propionaldehyde substrate. AID 1030; active = well fitted inhibition curve with a large enough effect, not every such curve was filed as active; inconclusive = small, poorly fitted or top-dose-only effect, or another doubt; inactive = no such curve, though single readings can be large or run the other way;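 note: potency is the fitted concentration of half-maximal effect; plate controls were no enzyme wells and a reference inhibitor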
# The depositor's hits bear a star; u = inconclusive; x = not tested or not shown; [ ] = another dose, or the depositor's remark. In the library only some 8.9% were active in any assay of this set; here they are far more common. Unless noted, calls come from the whole dose curve; as a rule, active = well fitted curve in the direction sought with a large enough effect; inconclusive = small, poorly fitted or top-dose-only effect, or another doubt; inactive = no such curve, though single readings can be large; an effect the other way counts as inactive or inconclusive. Unless noted, % is set by controls: 0 for no effect and ±100 for the full control effect.
SMILES,IMPase Li inh,ALOX12 inhib,HPGD inh,NPSR antag,IMPase cell inh,ALDH1A1 block
c1ccc(OCCOCCN2CCN(C(c3ccccc3)c3ccccc3)CC2)cc1,17.5%,-14.1%,-11.7%,-40.4%,x,u
O=C(Cc1ccccc1)NC(=S)Nc1ccc2oc(-c3ccccc3)nc2c1,16.4%,-2.4%,u,-41.0%,-12.2,22.4µM*
O=S(=O)(NC1CCCC1)c1ccccc1Br,x,x,x,13.3%,x,x
CCC(=O)Nc1ccc(N2CCCCC2)cc1,42.4%[38.3 µM],-1.6%,-12.5%,-25.8%[46.1 µM],4.4,-7.7%
O=C(O)c1ccccc1C(=O)NNc1ccc(F)cc1,2.1%[38.3 µM],u,u,-3.6%[46.1 µM],0.3,7.94µM*
Cc1c(-c2ccccc2)nc2ccccc2c1C(=O)NCc1cccs1,8.5%,-7.9%,u,-3.1%,-8.4,14.1µM*
CCOC(=O)N1CCN(C(=O)C(C)SCc2ccccc2)CC1 (stereo unspecified),2.0%[38.3 µM],2.7%,-4.1%,-1.3%[46.1 µM],-1.6,u
CCc1nc2ccccc2c(C(=O)OCC(=O)C(C)(C)C)c1C,3.5%,x,x,-27.7%,x,-5.9%
Cc1ccc(-n2nnnc2SCC(=O)N2CCCCC2)cc1,6.1%[38.3 µM],5.5%,-4.4%,-8.9%[46.1 µM],1.2,-1.0%
Cc1ccnc(NS(=O)(=O)c2ccc(NC(=O)C3CCCNC3=O)cc2)n1 (stereo unspecified),-3.2%[38.3 µM],5.1%,-4.5%,-0.1%[46.1 µM],2.2,9.5%
O=C(O)CCCN1C(=O)/C(=C/c2ccncc2)SC1=S,x,x,x,-8.9%,x,x
COc1ccc(Br)cc1S(=O)(=O)NNC(=O)c1c(C)nc2ccccn12,14.6%,x,x,-0.1%,x,u
O=C(N/N=C\c1coc2ccccc2c1=O)c1ccco1,x,x,x,-8.2%,x,1.58µM*
CCC(CC)C(=O)Nc1cccc(S(=O)(=O)c2cccc(NC(=O)C(CC)CC)c2)c1,11.2µM*,4.0%,-19.9%,10.9%[46.1 µM],-9.9,-9.9%
O=C(O)c1ccccc1/C=N/Nc1ccc(S(=O)(=O)N2CCCC2)cc1[N+](=O)[O-],x,x,x,14.9%,x,12.6µM*
CCOC(=O)c1c(/N=C/c2cc(OC)cc([N+](=O)[O-])c2O)sc(C)c1C,6.2%,-2.9%,-13.8%,-5.6%[46.1 µM],-2.0,31.6µM*
CCCCC1=CC2=CC(=O)C(C)(OC(=O)CC)C(=O)C2=CN1Cc1ccc(OC)cc1 (stereo unspecified),9.9%,-5.1%[11.4 µM],-10.1%,-6.1%,x,9.6%[13.5 µM]
Nn1c(SCc2ccc(F)cc2)nnc1-c1ccccn1,x,x,x,4.5%,x,x
CCCn1c(=N)n(CCOc2ccc(OC)cc2)c2ccccc21,20.2%[38.3 µM],4.8%,-0.5%,-8.0%[46.1 µM],11.1,4.4%
O=C(O)c1cccc(NC(=O)C2CC(=O)N(Cc3ccccc3)C2)c1 (stereo unspecified),1.2%[38.3 µM],0.4%,-6.2%,-3.5%[46.1 µM],3.9,7.3%
CC(=O)Nc1ccc(C)cc1,-13.0%,-5.1%,-6.1%,x,x,-0.7%
CCOc1cc(/C=C(\C#N)C(=O)NCC2CCCO2)ccc1OCC(N)=O (stereo unspecified),1.6%,x,x,9.9%,x,-13.9%
Cc1cccc(-c2noc(-c3ccccc3C(=O)NCc3ccco3)n2)c1,x,x,x,-11.8%,x,x
Cc1ccccc1-c1n[nH]c(=S)o1,10µM*,7.8%,-13.8%,u,u,u
CC[n+]1c(/C=C/c2c[nH]c3ccccc23)ccc2cc(C)ccc21,49.0%,x,x,12.6µM*,x,3.9%
SMILES,IMPase Li inh,ALOX12 inhib,HPGD inh,NPSR antag,IMPase cell inh,ALDH1A1 block
O=C(Nc1ccc(Cc2ccncc2)cc1)c1ccc(S(=O)(=O)N2CCCC2)cc1,22.8%,x,x,3.1%,x,14.1µM*
CC1Cn2c(COc3ccccc3)nnc2S1 (stereo unspecified),2.9%,3.8%,-10.2%,6.2%[46.1 µM],-11.4,7.8%
C=C1C(=O)O[C@@H]2[C@H]3O[C@]3(C)CCC=C(C)CC[C@@H]12,10.6%,-1.0%,-4.5%,3.2%[46.1 µM],4.2,20µM*
O=C(Nc1c(C(=O)Nc2cccc(F)c2)oc2ccccc12)c1ccc2c(c1)OCO2,14.1µM*,-19.1%,u,u,0.6,u
CCC(=O)NC(=S)Nc1ccc(NC(=O)COc2ccccc2)cc1,-3.4%,-0.4%,-17.5%,2.5%,-3.3,25.1µM*
C#CCSc1nc(C)cc(C(=O)OCC)c1C#N,x,x,x,16.9%,x,-7.6%
COc1ccc(Nc2nc(N)nc(CSc3nc(C)cc(C)n3)n2)cc1,21.8%,x,x,11.7%,x,0.8%
COc1ccc(OC)c(NC(=O)c2cccc(C)c2[N+](=O)[O-])c1,5.3%,x,x,3.3%,x,u
O=C(c1cncc(Br)c1)N1CCN(c2ccc(N3CCOCC3)nn2)CC1,4.8%[38.3 µM],4.6%,u,-0.7%[46.1 µM],7.9,u
Oc1ccc(Cl)cc1C1=NNC(c2cccs2)C1 (stereo unspecified),x,x,x,-1.3%[7.67 µM],x,x
O=S(=O)(c1cnc[nH]1)N1CCc2ccccc21,16.2%[38.3 µM],-11.8%,-0.5%,-20.8%[46.1 µM],16.9,20µM*
O=C(CCc1ccc(S(=O)(=O)NC2CCCCC2)cc1)NCc1ccccn1,-12.2%,x,x,2.3%,x,-4.7%
C/C(=C\c1ccccc1)C(=O)N1CCN(c2cccc(C(F)(F)F)c2)CC1,21.8%,-2.4%,25.1µM*,-10.1%,x,5.3%
CCn1c(Cc2ccccc2)nnc1SCC(=O)Nc1ccccc1O,4.4%,x,x,-5.2%,x,7.9%
C=CCNC(=S)/C(=C(\[O-])c1ccc(Cl)cc1)[n+]1ccccc1,x,x,x,-17.1%,x,14.1µM*
CC(=O)c1sc(N2CCOCC2)nc1-c1ccccc1,-13.3%,x,x,-21.3%,x,-9.3%
CC1=C(C(=O)N2CCCCC2)C2(CCC(C)CC2)OC1=O (stereo unspecified),1.4%,-1.0%,u,21.3%,-7.7,u
N#CC1=C2SCN(c3ccccc3)CN2C(=O)CC1c1ccccc1Cl (stereo unspecified),8.5%[38.3 µM],u,7.94µM*,-5.3%[46.1 µM],2.4,3.16µM*
CC(C)(C)C(=O)NCC12C=CC(O1)C1C(=O)N(c3ccccc3)C(=O)C12 (stereo unspecified),2.8%,-1.3%,20µM*,13.4%,-1.1,1.41µM*
CC(C)Cn1c(N)c(C(=O)COC(=O)c2ccc(O)cc2)c(=O)n(C)c1=O,1.2%,x,x,-18.5%,x,7.94µM*
CC1CCOC(c2coc3ccccc3c2=O)O1 (stereo unspecified),-1.0%,2.1%,-15.1%,22.5%,x,20µM*
CCC(C)/C(C)=N/NC(=O)c1ccc(CSc2nc3ccccc3s2)cc1 (stereo unspecified),-0.4%,-0.6%,20µM*,6.7%,x,20µM*
COc1ccc(C2C(C(=O)O)CCC(=O)N2c2ccc(OC)cc2)cc1 (stereo unspecified),14.3%[38.3 µM],10.1%,1.8%,2.2%[46.1 µM],-1.1,0.4%
CCOC(=O)C1CCCN(S(=O)(=O)c2ccccc2)C1 (stereo unspecified),17.7%[38.3 µM],-1.5%,0.1%,2.1%[46.1 µM],2.5,-6.8%
